Bioassay records deposited in PubChem by National Center for Advancing Translational Sciences (NCATS).
Shown are actives, neighbours in structure and some others; about 0.69% of the full set was active somewhere.
AT treatment: potential ataxia-telangiectasia treatment; Potency, µM (top dose mostly 57.5 µM), for the others: top-dose activation, usual class: activators; F2112 A-T fibroblasts, KAP-1 phosphorylation AlphaLISA; neocarzinostatin DNA damage 30 min before lysis; AID 485349; 0.19% of 320,000 active; note: potency is the fitted concentration of half-maximal effect; % of control where 0% means no effect; nearly all actives have a fitted effect of over 45% in size
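hTERT-immortalized A-T patient fibroblasts (F2112), 500 cells/well in OPTI-MEM, 1% FBS, got compounds for 60 min, then NCS for 30 min at 37C. Lysates were then assayed for phospho-KAP-1 by AlphaLISA (anti-pKAP1 donor, anti-KAP1 acceptor beads), 6 hr at 25C.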
PKM2 activator: activators of human pyruvate kinase M2; 0.34% of 260,000 active; purified PKM2, Kinase-Glo ATP luminescence, activation; response scale: 0% is enzyme alone, no compound; Potency, µM (titrated, usually from 57.5 µM), for inactives: at the top dose activation, hits mostly activators; note: potency is the fitted concentration of half-maximal effect; % is set by controls: 0 for no effect and ±100 for the full control effect; nearly all actives have a fitted effect of over 55% in size
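ATP formation by purified human PK-M2, quantified via coupled luciferase luminescence after 1 h at room temperature with 0.1 mM ADP and 0.5 mM PEP final.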
IL2 activator: IL-2 activation; 0.065% of 360,000 active; IL-2 activation reporter assay, cell-based qHTS; stimulated with anti-CD3/CD4/CD28 beads; in transgenic mouse T cells; activation, % (series mostly up to about 46 µM); in the data active = activation above about 50%; inconclusive = mostly about 30% to 49%; note: 0% is about no effect
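EGFP and DsRed fluorescence is measured by plate cytometry in unstimulated transgenic mouse T cells exposed to compound for 60 minutes, then stimulated 18 hours at 37 degrees C with anti-CD3/anti-CD4 beads plus anti-CD28.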
Tb PFK inh-1: inhibitors of T. brucei phosphofructokinase; O15648; Potency, µM (series often up to 57.5 µM), inactives show top-dose activity, negative = inhibition, usual class: inhibitors; 0.17% of 330,000 active; T. brucei PFK, ADP-Glo luminescence;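 note: potency is the fitted concentration of half-maximal effect; 0% = uninhibited 1x PFK enzyme wells and -100% = no-enzyme wells; nearly all actives have a fitted effect of over 60% in size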
Target sequence (O15648 whole entry, looked up): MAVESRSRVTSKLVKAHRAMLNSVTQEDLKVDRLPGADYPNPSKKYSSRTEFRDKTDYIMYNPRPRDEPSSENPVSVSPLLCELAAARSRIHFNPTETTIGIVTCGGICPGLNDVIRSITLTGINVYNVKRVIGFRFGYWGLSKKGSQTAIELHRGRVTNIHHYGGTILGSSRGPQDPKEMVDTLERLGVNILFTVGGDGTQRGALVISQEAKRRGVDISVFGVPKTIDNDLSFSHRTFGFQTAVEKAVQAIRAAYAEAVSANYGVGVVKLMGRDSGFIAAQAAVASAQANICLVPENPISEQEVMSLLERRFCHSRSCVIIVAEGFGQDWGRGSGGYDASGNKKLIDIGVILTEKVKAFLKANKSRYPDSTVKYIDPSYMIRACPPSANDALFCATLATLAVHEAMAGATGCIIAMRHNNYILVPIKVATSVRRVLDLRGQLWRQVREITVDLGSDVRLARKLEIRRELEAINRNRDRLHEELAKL
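In TEA buffer at pH 8.0 with 5 mM MgCl2, enzyme (1.25 nM) converted F6P (0.5 mM) and ATP (0.1 mM) for 45 min at room temperature. ADP product was read by luciferase luminescence.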
a7 integrin act: activators of alpha7 integrin expression for muscular dystrophy. alpha7betagal myoblasts, beta-gal FDG fluorescence, 48 h. 0.064% of 350,000 active. Potency, µM (highest dose often 38.3 µM), for inactives: top-dose activation, actives largely listed as activators. AID 624291;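 note: potency is the fitted concentration of half-maximal effect; 100% = response of the positive control SU9516; nearly all actives have a fitted effect of over 60% in size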
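Alpha7betagal+/- myoblasts (passage 13) were plated 16-24 hr, then exposed to compounds (1:260 dilution of DMSO stock) for 48 hours at 37C. After MPER lysis, β-galactosidase reporter activity was read as FDG fluorescence (ex 480/em 540) after 30 minutes.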
TCR activator: activators of T cell receptors | 330,000 tested, under 10 active | AID 504894 | primary human leukocytes, anti-CD3, IL-2 HTRF, 48 h | Potency, µM (highest dose often 9.22 µM), for inactives: top-dose activation of IL-2 secretion, most hits filed as activators; note: % of control where 0% means no effect
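Activity was scored as IL-2 release from primary human leukocytes given only a TCR signal (a-CD3 beads) plus compound for 48 hr. Detection used a two-antibody HTRF format read at 665nm.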
TbPFK ATP: inhibits T. brucei PFK measured by ATP depletion. shares compounds with Tb PFK inh-1. Tb PFK enzyme, ATP depletion, Kinase-Glo Plus luminescence. Potency, µM (doses to about 57.5 µM), without a hit: top-dose inhibition. 47% of 1,100 active. AID 504636; calls by dose curve; note: potency is the fitted concentration of half-maximal effect; nearly all actives have a fitted effect of over 60% in size
Tb PFK inh-2: validation of T. brucei phosphofructokinase inhibitors; shares compounds with Tb PFK inh-1; purified T. brucei PFK, ADP-Glo luminescence, 45 min; Potency, µM (titrated, usually from 57.5 µM), without a hit: top-dose activity change, negative = inhibition, most hits filed as inhibitors; 41% of 1,100 active;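 note: potency is the fitted concentration of half-maximal effect; plate controls were full PFK enzyme control for no effect and no enzyme control for full effect; nearly all actives have a fitted effect of over 60% in size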
The depositor's hits bear a star; i = inactive; u = inconclusive; x = not tested or not shown; [ ] = dose if it differs, or a comment. Unless noted, calls come from the whole dose curve; as a rule, active = well fitted curve in the direction sought with a large enough effect; inconclusive = small, poorly fitted or top-dose-only effect, or another doubt; inactive = no such curve, though single readings can be large; an effect the other way counts as inactive or inconclusive.

SMILES	AT treatment	PKM2 activator	IL2 activator	Tb PFK inh-1	a7 integrin act	TCR activator	TbPFK ATP	Tb PFK inh-2
O=C1C(=O)N(CCCn2ccnc2)C(c2cccc(Br)c2)/C1=C(\O)c1ccc2c(c1)OCCO2 (stereo unspecified)	-6%	x	-5	u	7%	-7%	u	u
CCOC(=O)c1c(-c2ccco2)csc1NC(=O)COC(=O)c1cnccn1	2%	x	-3	6.7µM*	-5%	-2%	24µM*	-27%
Cc1noc(NS(=O)(=O)c2ccc(NC(=O)Cc3ccc([N+](=O)[O-])cc3)cc2)c1C	4%	2%	0	6µM*	26%	-18%	3.4µM*	12µM*
COc1cc2c(cc1OC)-c1c(OC)c(OC)cc3c1C(C2)N(C)CC3 (stereo unspecified)	15%	2%	-1	-3%	-12%	7%	x	x
CCn1cc(C(=O)NCc2ccco2)c(=O)c2cc(F)c(N3CCN(C(=O)c4ccco4)CC3)cc21	1%	6%	-3	9.5µM*	-36%	7%	u	u
Nn1c(Cc2cccc3ccccc23)n[nH]c1=S	-1%	-10%	1	u	-3%	-1%	1.5µM*	2.1µM*
Cc1noc(C)c1CSCC(=O)Nc1ccc(C#N)c(Cl)c1	1%	x	0	0%	10%	-1%	x	x
CCc1nnc(NC(=O)CCc2nc(C3=CCN(C)CC3)no2)s1	4%	u	0	0%	2%	-2%	x	x
COc1ccccc1/C=C/C(=O)NCC(=O)N/N=C/c1ccccc1[N+](=O)[O-]	-3%	1%	-2	u	-45%	5%	-32%	u
CC1CN(c2ccc([N+](=O)[O-])cc2Cl)CCN1 (stereo unspecified)	2%	1%	-3	9.5µM*	-36%	7%	27µM*	30µM*
CCS(=O)(=O)NC(C)c1nnc2n1-c1ccc(Br)cc1C(c1ccccc1Cl)=NC2 (stereo unspecified)	x	x	0	x	18%	6%	x	x
COC(=O)C1=C(c2ccc(F)cc2F)C[C@@H]2CC[C@H]1N2C(=O)NC1Cc2ccccc2C1	-2%	x	0	-3%	9%	2%	x	x
C=CCNc1nc(C(=O)OCC(=O)c2ccccc2)cs1	6%	0%	-4	8.5µM*	-15%	-4%	7%	-8%
Cc1cccc(-n2c(/C=C/c3ccccn3)nc3ccccc3c2=O)c1	10%	1%	-1	-6%	-39%	-3%	x	x
Fc1cccc(-c2ccc3c(c2)CNCc2cnnn2-3)c1	x	x	0	x	x	x	x	x
COc1ccc(OC)c(-c2c3cc(O)c(=O)cc-3oc3cc(O)c(O)cc23)c1	0%	5%	-6	9.5µM*	i	5%[46.1 µM]	u	3.8µM*
C=CCN1CCc2cccc3c2[C@H]1Cc1ccc(O)c(O)c1-3	10%	u	0	u	-31%	5%	6µM*	6µM*
CCc1nnc(NC(=O)C(=O)NCCOC(=O)c2ccccc2Cl)s1	0%	-11%	-1	u	0%	5%	-29%	u
O=C(NCc1ccco1)c1ccc2c(=O)n(Cc3ccco3)c(SCC(=O)N3CCCC3)nc2c1	x	15%	-2	u	10%[7.66 µM]	2%	u	u
CCn1c2ccccc2c2cc(NC(=O)CSc3nnc(C4CC4)n3Cc3ccco3)ccc21	13%	-16%	0	u	4%	0%	u	-28%
